Values joined by “and” are separate entries in the source; they are usually repeats but may differ in a detail not shown here. Equal values may be shown once. More than one record can exist for a structure, and the calls need not agree. Active and inactive are the calls of the source. Unless noted, calls come from the whole dose curve; as a rule, active = well fitted curve in the direction sought with a large enough effect in the repeat runs; inconclusive = weak or mixed curves; inactive = no such curve, though single readings can be large; an effect the other way counts as inactive or inconclusive.
What was measured:
[1] = qHTS assay to identify small molecule antagonists of the thyroid receptor (TR) signaling pathway (AID 743065); note: nearly all actives have a fitted effect of over 55% in size; note: potency is the fitted concentration of half-maximal effect
Method in brief: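 Antagonism measured as loss of luciferase signal in GH3 cells stably carrying a TRE-luciferase reporter, co-treated with compound and T3 (1 nM final) for 23.5 h at 37 C. Viability was read in the same well by CellTiter-Fluor.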

[2] = tested on: thyroid hormone receptor (rat, GH3 cells); assay: qHTS assay to identify small molecule agonists of the thyroid receptor (TR) signaling pathway (AID 743066; calls by dose curve)
[3] = target: Estrogen receptor (Homo sapiens) (UniProt P03372); assay: qHTS assay to identify small molecule antagonists of the estrogen receptor alpha (ER-alpha) signaling pathway (AID 743069; active = well fitted curve in the direction sought with a large enough effect in the signal ratio in the repeat runs, not every such curve was filed as active; inconclusive = weak or mixed curves, or effect the other way; inactive = no such curve, though single readings can be large or run the other way; the % refers to the signal ratio; note: potency is the fitted concentration of half-maximal effect)
Method in brief: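 ER-alpha-UAS-bla GripTite HEK293 line; 2% charcoal-stripped FBS overnight; plated, 4 hr 37C/5% CO2; cpd in DMSO + 17beta-estradiol, 18 hr 37C; LiveBLAzer B/G FRET substrate 2 hr RT; fluorescence intensity.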

[4] = qHTS assay to identify small molecule antagonists of the estrogen receptor alpha (ER-alpha) signaling pathway - cell viability counter screen (AID 743074; calls by dose curve;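 note: HEK293 cells carrying ER-alpha-UAS-bla reporter stimulated with 17beta-estradiol; nearly all actives have a fitted effect of over 45% in size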; note: potency is the fitted concentration of half-maximal effect)
[5] = target: Estrogen receptor (Homo sapiens) (UniProt P03372); assay: qHTS assay to identify small molecule agonists of the estrogen receptor alpha (ER-alpha) signaling pathway (AID 743075; calls by dose curve;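 note: HEK293 GripTite cells with ER-alpha and UAS-driven beta-lactamase reporter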; note: potency is the fitted concentration of half-maximal effect)
[6] = target: Estrogen receptor (Homo sapiens) (UniProt P03372); assay: qHTS assay to identify small molecule agonists of the estrogen receptor alpha (ER-alpha) signaling pathway using the BG1 cell line (AID 743079); note: nearly all actives have a fitted effect of over 20% in size; note: potency is the fitted concentration of half-maximal effect
[7] = qHTS assay to identify small molecule antagonists of the estrogen receptor alpha (ER-alpha) signaling pathway using the BG1 cell line - cell viability counter screen (AID 743081);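 note: compound given together with 17beta-estradiol as the ER stimulus; series mostly up to about 70 µM; nearly all actives have a fitted effect of over 45% in size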
Aromatase (Homo sapiens) = Aromatase (Homo sapiens) (UniProt P11511); assay: qHTS assay to identify aromatase inhibitors (AID 743083); note: nearly all actives have a fitted effect of over 55% in size; note: potency is the fitted concentration of half-maximal effect
[8] = qHTS assay to identify aromatase inhibitors - cell viability counter screen (AID 743084);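 note: cells stimulated with testosterone during compound exposure; nearly all actives have a fitted effect of over 55% in size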; note: potency is the fitted concentration of half-maximal effect
[9] = qHTS assay to identify small molecule that activate the aryl hydrocarbon receptor (AhR) signaling pathway - cell viability counter screen (AID 743086); note: nearly all actives have a fitted effect of over 45% in size; note: potency is the fitted concentration of half-maximal effect
Method in brief: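 Cytotoxicity counter screen: CellTiter-Fluor signal (30 min, 37 C) in 4000 HepG2 cells/well carrying the DRE-luciferase reporter, following 24 h compound exposure at 37 C.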

[10] = target: Peroxisome proliferator-activated receptor gamma (Homo sapiens) (UniProt P37231); assay: qHTS assay to identify small molecule agonists of the peroxisome proliferator-activated receptor gamma (PPARg) signaling pathway (AID 743094; active = well fitted activation curve with a large enough effect in the signal ratio in the repeat runs, not every such curve was filed as active; inconclusive = weak or mixed curves, or effect the other way; inactive = no such curve, though single readings can be large or run the other way; the % refers to the signal ratio; note: potency is the fitted concentration of half-maximal effect)
Method in brief: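 Compounds dissolved in DMSO were added to PPARg UAS-bla HEK293H cells for 17 h at 37C, and reporter expression was quantified by fluorescence intensity after 1 h with LiveBLAzer B/G FRET substrate.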

[11] = qHTS assay to identify small molecule antagonists of the peroxisome proliferator-activated receptor gamma (PPARg) signaling pathway - cell viability counter screen (AID 743194); note: nearly all actives have a fitted effect of over 55% in size; note: potency is the fitted concentration of half-maximal effect
Method in brief: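 Viability was measured as CellTiter-Glo luminescence in GeneBLAzer PPARg UAS-bla HEK293H cells. These cells had been exposed 17 h at 37 C to compounds together with rosiglitazone at 50 nM final, with the beta-lactamase readout taken in the same wells.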

[12] = qHTS assay for small molecule agonists of the antioxidant response element (ARE) signaling pathway (AID 743202; active = well fitted activation curve with a large enough effect in the signal ratio in the repeat runs, not every such curve was filed as active; inconclusive = weak or mixed curves, or effect the other way; inactive = no such curve, though single readings can be large or run the other way; the % refers to the signal ratio; note: potency is the fitted concentration of half-maximal effect)
Method in brief: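 Quantitative high-throughput format in HepG2 cells bearing an integrated ARE-beta-lactamase reporter. Compound exposure lasted 16 h at 37 C, and fluorescence was read 2 h after adding LiveBLAzer B/G substrate at room temperature.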

[13] = qHTS assay for small molecule agonists of the antioxidant response element (ARE) signaling pathway - cell viability counter screen (AID 743203; calls by dose curve; note: nearly all actives have a fitted effect of over 55% in size; note: potency is the fitted concentration of half-maximal effect)
Method in brief: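 Following 16 hrs of compound treatment at 37C, HepG2 cells with an ARE-controlled beta-lactamase gene were lysed with CellTiter-Glo. Luminescence was read after 30 min at room temperature.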

[14] = qHTS assay for small molecule activators of the heat shock response signaling pathway - cell viability counter screen (AID 743209); note: nearly all actives have a fitted effect of over 50% in size; note: potency is the fitted concentration of half-maximal effect
Method in brief: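 Readout: CellTiter-Glo luminescence, 30 min at room temperature. System: HSE-bla HeLa cells, 1500/well, plated overnight. Treatment: compounds in DMSO, 5 h at 37 C.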

[15] = qHTS assay for small molecule activators of the heat shock response signaling pathway (AID 743210; active = well fitted activation curve with a large enough effect in the signal ratio in the repeat runs, with a control signal flat, not every such curve was filed as active; inconclusive = weak or mixed curves; the % refers to the signal ratio; note: potency is the fitted concentration of half-maximal effect;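 for activation: HeLa cells with beta-lactamase reporter driven by heat shock elements; series mostly up to about 63 µM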)
Method in brief: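 HeLa HSE-bla cells, overnight plating; cpd in DMSO 5 h, 37 C; LiveBLAzer B/G FRET substrate 2.5 h RT; fluorescence intensity read.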

[16] = qHTS assay to identify small molecule agonists of the peroxisome proliferator-activated receptor delta (PPARd) signaling pathway - cell viability counter screen (AID 743211); note: nearly all actives have a fitted effect of over 55% in size; note: potency is the fitted concentration of half-maximal effect
Method in brief: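 Following 5 h plating at 37 C and 5% CO2, PPARd UAS-bla HEK293H cells took up test compounds for 17 h. Viability was quantified by luminescence 30 min after CellTiter-Glo addition at room temperature.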

[17] = qHTS assay to identify small molecule antagonists of the estrogen receptor alpha (ER-alpha) signaling pathway using the BG1 cell line (AID 743080; calls by dose curve; note: nearly all actives have a fitted effect of over 25% in size; note: potency is the fitted concentration of half-maximal effect)
Method in brief: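 Antagonist mode: compounds in DMSO were pinned onto BG1-Luc-4E2 cells alongside 17beta-estradiol agonist, incubated 21.5 h, and ERE-driven luciferase measured with ONE-Glo. Cytotoxicity was multiplexed using CellTiter-Fluor fluorescence.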

[18] = target: Aryl hydrocarbon receptor (Homo sapiens) (UniProt P35869); assay: qHTS assay to identify small molecule that activate the aryl hydrocarbon receptor (AhR) signaling pathway (AID 743085); note: nearly all actives have a fitted effect of over 15% in size; note: potency is the fitted concentration of half-maximal effect;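 for activation: HG2L7.5c1 human HepG2 liver cells with stably integrated DRE-driven firefly reporter; series mostly up to about 70 µM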
Method in brief: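 Measured in HG2L7.5c1 cells: CellTiter-Fluor signal (30 min incubation, 37C) for viability, then luciferase luminescence (30 min, room temperature). Compound contact time was 24 h at 37C, following a 5 h pre-incubation.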

[19] = target: Peroxisome proliferator-activated receptor gamma (Homo sapiens) (UniProt P37231); assay: qHTS assay to identify small molecule antagonists of the peroxisome proliferator-activated receptor gamma (PPARg) signaling pathway (AID 743191; calls by dose curve; note: nearly all actives have a fitted effect of over 30% in size; note: potency is the fitted concentration of half-maximal effect)
Method in brief: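 Beta-lactamase reporter under UAS control in HEK293H PPARg-bla cells; compound treatment 17 h at 37C. Read-out: fluorescence intensity after 1 h room-temperature incubation with LiveBLAzer B/G FRET substrate.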

Measured: Potency

Aryl hydrocarbon receptor (Homo sapiens), sequence (P35869 whole entry, looked up): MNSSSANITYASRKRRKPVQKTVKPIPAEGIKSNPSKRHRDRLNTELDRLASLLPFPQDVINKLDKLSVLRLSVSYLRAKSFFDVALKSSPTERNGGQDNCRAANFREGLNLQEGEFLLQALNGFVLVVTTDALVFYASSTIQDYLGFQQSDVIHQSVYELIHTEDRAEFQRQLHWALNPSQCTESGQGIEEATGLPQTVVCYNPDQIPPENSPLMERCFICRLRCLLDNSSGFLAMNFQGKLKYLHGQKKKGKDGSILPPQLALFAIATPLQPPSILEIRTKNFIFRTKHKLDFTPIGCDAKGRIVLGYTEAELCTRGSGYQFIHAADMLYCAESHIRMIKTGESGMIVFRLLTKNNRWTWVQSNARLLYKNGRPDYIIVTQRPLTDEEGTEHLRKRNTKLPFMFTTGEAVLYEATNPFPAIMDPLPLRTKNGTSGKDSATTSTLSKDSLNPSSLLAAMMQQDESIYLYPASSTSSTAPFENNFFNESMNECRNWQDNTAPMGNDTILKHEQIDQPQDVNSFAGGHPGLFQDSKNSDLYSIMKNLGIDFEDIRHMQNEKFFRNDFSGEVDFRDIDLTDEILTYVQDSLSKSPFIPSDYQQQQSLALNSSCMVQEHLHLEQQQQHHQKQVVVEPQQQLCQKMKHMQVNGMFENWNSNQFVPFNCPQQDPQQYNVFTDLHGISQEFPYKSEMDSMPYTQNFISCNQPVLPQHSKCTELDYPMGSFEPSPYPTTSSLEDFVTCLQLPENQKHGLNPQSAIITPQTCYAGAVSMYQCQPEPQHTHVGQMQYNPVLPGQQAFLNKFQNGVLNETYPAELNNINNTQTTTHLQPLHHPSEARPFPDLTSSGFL
Estrogen receptor (Homo sapiens), sequence (P03372 whole entry, looked up): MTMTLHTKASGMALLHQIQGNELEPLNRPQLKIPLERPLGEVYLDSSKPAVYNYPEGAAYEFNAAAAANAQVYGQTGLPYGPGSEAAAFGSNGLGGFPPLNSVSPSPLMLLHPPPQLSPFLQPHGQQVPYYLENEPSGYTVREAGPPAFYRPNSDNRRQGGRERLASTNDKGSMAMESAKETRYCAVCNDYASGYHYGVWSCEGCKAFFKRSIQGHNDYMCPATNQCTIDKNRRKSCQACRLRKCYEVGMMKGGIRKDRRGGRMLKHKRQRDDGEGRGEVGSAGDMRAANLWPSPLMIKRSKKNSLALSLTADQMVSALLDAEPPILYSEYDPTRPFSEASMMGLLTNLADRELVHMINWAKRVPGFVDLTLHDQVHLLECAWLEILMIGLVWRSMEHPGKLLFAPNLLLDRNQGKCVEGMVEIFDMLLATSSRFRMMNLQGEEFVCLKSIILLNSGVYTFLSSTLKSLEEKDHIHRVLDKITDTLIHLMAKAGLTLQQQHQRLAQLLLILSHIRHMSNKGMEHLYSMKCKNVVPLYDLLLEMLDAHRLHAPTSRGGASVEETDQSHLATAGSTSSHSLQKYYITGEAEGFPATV
Peroxisome proliferator-activated receptor gamma (Homo sapiens), sequence (P37231 whole entry, looked up): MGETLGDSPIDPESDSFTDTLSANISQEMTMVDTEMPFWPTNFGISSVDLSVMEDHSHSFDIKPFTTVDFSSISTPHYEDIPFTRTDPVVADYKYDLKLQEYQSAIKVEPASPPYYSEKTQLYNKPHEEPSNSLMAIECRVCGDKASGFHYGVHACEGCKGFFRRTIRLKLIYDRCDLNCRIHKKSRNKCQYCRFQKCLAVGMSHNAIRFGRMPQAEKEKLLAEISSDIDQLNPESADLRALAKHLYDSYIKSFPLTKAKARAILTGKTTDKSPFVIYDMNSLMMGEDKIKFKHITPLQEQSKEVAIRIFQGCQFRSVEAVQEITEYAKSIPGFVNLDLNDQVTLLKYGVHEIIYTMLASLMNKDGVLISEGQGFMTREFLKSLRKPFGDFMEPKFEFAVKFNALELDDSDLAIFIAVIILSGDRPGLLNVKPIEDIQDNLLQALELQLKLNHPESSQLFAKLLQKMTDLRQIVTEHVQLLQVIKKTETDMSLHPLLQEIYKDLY
Aromatase (Homo sapiens), sequence (P11511 whole entry, looked up): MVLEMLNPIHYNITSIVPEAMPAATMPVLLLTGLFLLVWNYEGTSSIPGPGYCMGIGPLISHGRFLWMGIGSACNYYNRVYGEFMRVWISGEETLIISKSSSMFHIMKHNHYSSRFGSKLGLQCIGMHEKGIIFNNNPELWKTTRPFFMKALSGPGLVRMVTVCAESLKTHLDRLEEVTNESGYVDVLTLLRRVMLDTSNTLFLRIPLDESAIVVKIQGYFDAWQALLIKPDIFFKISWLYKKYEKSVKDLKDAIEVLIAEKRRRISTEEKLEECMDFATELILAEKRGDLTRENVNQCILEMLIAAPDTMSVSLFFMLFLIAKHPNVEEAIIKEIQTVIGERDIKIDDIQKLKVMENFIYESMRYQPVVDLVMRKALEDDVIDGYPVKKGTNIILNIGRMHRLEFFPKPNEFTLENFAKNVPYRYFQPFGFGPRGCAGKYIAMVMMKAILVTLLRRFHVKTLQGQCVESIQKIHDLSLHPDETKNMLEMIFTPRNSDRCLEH

O=CCCCC=O
inactive and 53 µM (active): [10]
52.5 µM (active) and inactive: [12]
inactive: [1] | [2] | [3] | [4] | [5] | [6] | [7] | Aromatase (Homo sapiens) | [8] | [9] | [11] | [13] | [15] | [16]
47.2 µM (active) and inactive: [14]

COC(=O)Nc1nc2ccc(S(=O)c3ccccc3)cc2[nH]1 (stereo not drawn)
inactive: [2] | [4] | [5] | [6] | [7] | Aromatase (Homo sapiens) | [8] | [9] | [10] | [19] | [11] | [12] | [13] | [14] | [15]
active: [1] 10.6 µM and 15.3 µM | [17] 12.2 µM | [18] 3.76 µM and 3.06 µM

CCC(C)OC(=O)c1ccc(O)cc1 (stereo not drawn)
inactive: [1] | [2] | [3] | [4] | [7] | Aromatase (Homo sapiens) | [8] | [18] | [9] | [10] | [11] | [12] | [13] | [14] | [15]
active: [5] 24.7 µM [inconclusive] and 38.9 µM [inconclusive] | [6] 6.9 µM and 6.11 µM

Clc1nc(Cl)c(Cl)c(Cl)c1Cl
inactive: [1] | [2] | [4] | [7] | Aromatase (Homo sapiens) | [8] | [18] | [9] | [10] | [11] | [13] | [14] | [15] | [16]
active: [12] 7.74 µM

CCCc1c(OCCCCc2nn[nH]n2)ccc(C(C)=O)c1O
inactive: [2] | [4] | [5] | [6] | [17] | [7] | Aromatase (Homo sapiens) | [8] | [9] | [11] | [13] | [14]
active: [1] 23.7 µM and 61.1 µM | [10] 2.19 µM

S=C(NC1CCCCC1)NC1CCCCC1
inactive: [1] | [2] | [3] | [5] | [7] | [8] | [18] | [10] | [19] | [11] | [13]
active: [4] 48.1 µM | [17] 75.5 µM and 54.5 µM | [12] 34.4 µM | [15] 9.23 µM and 13.8 µM
inactive and 17.2 µM (active): [9]

CN(C)CCC=C1c2ccccc2CCc2ccccc21
active: [1] 26.6 µM and 24.3 µM and 21.7 µM | [3] 54.9 µM [inconclusive] | [9] 48.6 µM
inactive: [2] | [5] | [6] | [7] | Aromatase (Homo sapiens) | [8] | [18] | [19] | [13] | [14]

O=C(Nc1ccc(Cl)cc1)Nc1ccc(Cl)c(Cl)c1
inactive: [2] | [5] | [7] | [9] | [10] | [14] | [15]
active: [1] 2.66 µM and 2.72 µM and 2.73 µM | [3] 3.47 µM [cytotoxic] | [17] 13.3 µM and 24.2 µM | Aromatase (Homo sapiens) 9.64 µM and 13.7 µM | [8] 19.2 µM and 30.6 µM | [18] 2.16 µM and 2.73 µM | [11] 4.34 µM and 4.9 µM and 6.68 µM | [13] 2.42 µM and 2.73 µM and 10.6 µM

O=C(c1ccccc1)c1ccccc1O
inactive and 27.3 µM (active): Aromatase (Homo sapiens)
inactive: [1] | [2] | [4] | [7] | [8] | [9] | [10] | [19] | [11] | [12] | [13] | [14] | [16]

CNCCCC12CCC(c3ccccc31)c1ccccc12
active: [19] 13.3 µM | [11] 54.9 µM | [13] 19.3 µM | [16] 17.4 µM and 29.8 µM
inactive and 49 µM (active): [4]
inactive: [5] | [6] | [7] | [18] | [10] | [14] | [15]
inactive and 61.1 µM (active): [9]
inactive and 30.6 µM (active): Aromatase (Homo sapiens)
inactive and 54.5 µM (active): [8]

NC=O
inactive: [1] | [2] | [7] | Aromatase (Homo sapiens) | [8] | [18] | [9] | [10] | [19] | [11] | [12] | [13] | [14] | [16]

C/C=C/C(=O)O
inactive: [1] | [2] | [4] | [7] | [9] | [11] | [12] | [13] | [14] | [16]

Source: PubChem BioAssay (Tox21)
